Reference: PubChem BioAssay AID1159580 (chemical genetic matrix, 2015)
Hit rate of the full screen: of about 5,500 compounds, about 2,000 (36%) were called active. Roughly 18% stayed inconclusive and do not appear here. Cut-off read from the data, not from the text of the source: active = normalized growth mostly below about 0.91 (no sharp cut-off); inconclusive = no clear call, values can overlap the other calls; inactive = mostly above about 0.92. The list shows a part of the results.

Assay: chemical genetic growth profiling, strain panel (AID 1159580);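 note: tested at 20 µM; growth read once vehicle control cultures reached saturation at 30 °C; 1 = growth at the plate median or of vehicle wells; lower values mean less growth of the strain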
Conditions: S. cerevisiae deletion strains, growth OD
[1] = locus YBR229C, strain ROT2, stronger effect = lower value
[2] = locus YDL101C, strain DUN1, stronger effect = lower value
[3] = locus YEL061C, strain CIN8, stronger effect = lower value
[4] = locus YGR078C, strain PAC10, stronger effect = lower value
[5] = locus YHR030C, strain SLT2, stronger effect = lower value
[6] = locus YJL095W, strain BCK1, stronger effect = lower value
[7] = locus YJR043C, strain POL32, stronger effect = lower value
[8] = locus YLR039C, strain RIC1, stronger effect = lower value
[9] = locus YLR262C, strain YPT6, stronger effect = lower value
[10] = locus YMR263W, strain SAP30, stronger effect = lower value
[11] = locus YNL322C, strain KRE1, stronger effect = lower value
[12] = locus YPL055C, strain LGE1, stronger effect = lower value
[13] = locus YPL241C, strain CIN2, stronger effect = lower value
[14] = locus YCL061C, strain MRC1, stronger effect = lower value

Measured: normalized growth

O=c1c2ccccc2oc2ccc(O)cc12
active: locus YCL029C, strain bik1, stronger effect = lower value 0.865 | locus YDL035C, strain GPR1, stronger effect = lower value 0.814 | locus YDL074C, strain BRE1, stronger effect = lower value 0.737 | [2] 0.791 | locus YDL134C, strain PPH21, stronger effect = lower value 0.759 | locus YDL185W, strain tfp1, stronger effect = lower value 0.901 | locus YDL192W, strain arf1, stronger effect = lower value 0.864 | locus YDR162C, strain NBP2, stronger effect = lower value 0.368 | locus YDR318W, strain mcm21, stronger effect = lower value 0.896 | locus YDR502C, strain sam2, stronger effect = lower value 0.895 | [3] 0.863 | locus YGL086W, strain mad1, stronger effect = lower value 0.854 | locus YGL248W, strain PDE1, stronger effect = lower value 0.811 | [4] 0.736 | locus YGR135W, strain pre9, stronger effect = lower value 0.856 | [5] 0.738 | locus YHR129C, strain ARP1, stronger effect = lower value 0.889 | locus YIL066C, strain RNR3, stronger effect = lower value 0.767 | [6] 0.516 | locus YJL187C, strain SWE1 (second series), stronger effect = lower value 0.828 | locus YKR001C, strain vps1, stronger effect = lower value 0.509 | [8] 0.49 | locus YLR058C, strain SHM2, stronger effect = lower value 0.886 | [9] 0.461 | locus YLR268W, strain sec22, stronger effect = lower value 0.859 | locus YLR330W, strain CHS5, stronger effect = lower value 0.834 | locus YLR371W, strain rom2, stronger effect = lower value 0.894 | locus YLR418C, strain cdc73, stronger effect = lower value 0.786 | locus YML016C, strain PPZ1, stronger effect = lower value 0.915 | locus YML032C, strain rad52, stronger effect = lower value 0.757 | locus YMR223W, strain ubp8, stronger effect = lower value 0.895 | [10] 0.833 | locus YNL233W, strain BNI4, stronger effect = lower value 0.782 | locus YNL271C, strain bni1, stronger effect = lower value 0.915 | locus YNL307C, strain MCK1, stronger effect = lower value 0.63 | locus YNR052C, strain pop2, stronger effect = lower value 0.871 | locus YOL147C, strain pex11, stronger effect = lower value 0.926 | locus YOR069W, strain VPS5, stronger effect = lower value 0.919 | locus YOR184W, strain ser1, stronger effect = lower value 0.746 | locus YPR163C, strain tif3, stronger effect = lower value 0.772
inactive: locus YBR021W, strain FUR4, stronger effect = lower value 1.13 | [1] 0.952 | locus YDR101C, strain arx1, stronger effect = lower value 0.922 | locus YDR388W, stronger effect = lower value 0.937 | locus YER110C, stronger effect = lower value 0.919 | locus YER155C, strain BEM2, stronger effect = lower value 0.978 | locus YER167W, strain BCK2, stronger effect = lower value 0.949 | locus YGL078C, strain dbp3, stronger effect = lower value 0.962 | locus YGR252W, strain gcn5, stronger effect = lower value 0.847 | locus YHR079C, strain IRE1 (second series), stronger effect = lower value 0.961 | locus YHR094C, strain hxt1, stronger effect = lower value 0.977 | locus YHR200W, strain rpn10, stronger effect = lower value 0.956 | locus YIL073C, strain SPO22, stronger effect = lower value 0.815 | locus YIL125W, strain kgd1, stronger effect = lower value 0.962 | locus YIR030C, strain dcg1, stronger effect = lower value 0.933 | locus YJL134W, strain LCB3, stronger effect = lower value 0.941 | locus YJL168C, strain set2, stronger effect = lower value 0.948 | [7] 0.981 | locus YKL009W, strain mrt4, stronger effect = lower value 0.939 | locus YKL068W, stronger effect = lower value 1.01 | locus YKL085W, strain MDH1 (second series), stronger effect = lower value 0.976 | locus YKL085W, strain MDH1, stronger effect = lower value 0.976 | locus YLR102C, strain apc9, stronger effect = lower value 0.984 | locus YLR342W, strain FKS1 (second series), stronger effect = lower value 0.918 | locus YML124C, strain tub3, stronger effect = lower value 0.945 | locus YMR078C, strain ctf18, stronger effect = lower value 0.938 | locus YMR307W, strain GAS1, stronger effect = lower value 0.881 | locus YNL067W, strain RPL9B, stronger effect = lower value 0.871 | locus YNL250W, strain rad50, stronger effect = lower value 0.917 | locus YNL298W, strain CLA4, stronger effect = lower value 0.941 | [11] 0.948 | locus YOL012C, strain htz1 1.06 | locus YOR061W, strain CKA2, stronger effect = lower value 0.924 | locus YOR136W, strain idh2, stronger effect = lower value 0.957 | locus YOR144C, strain elg1, stronger effect = lower value 0.943 | locus YOR316C, strain cot1, stronger effect = lower value 0.967 | [12] 0.827 | [13] 0.941 | locus YPR119W, strain clb2, stronger effect = lower value 0.949 | locus YPR141C, strain kar3, stronger effect = lower value 0.965 | locus YPR167C, strain met16, stronger effect = lower value 0.934 | strain wtn01, stronger effect = lower value 0.931

O=C(O)c1coc2ccccc2c1=O
inactive: locus YAL013W, strain DEP1, stronger effect = lower value 1 | [1] 0.99 | [2] 0.973 | locus YDR150W, strain NUM1, stronger effect = lower value 0.908 | [3] 1.02 | [4] 0.995 | locus YGR229C, strain SMI1, stronger effect = lower value 0.999 | [5] 0.867 | locus YHR087W, strain rtc3, stronger effect = lower value 0.96 | locus YJL187C, strain SWE1, stronger effect = lower value 0.992 | [7] 1 | locus YJR075W, strain HOC1, stronger effect = lower value 0.897 | locus YKL190W, strain CNB1, stronger effect = lower value 1.01 | locus YLR058C, strain SHM2 (second series), stronger effect = lower value 0.995 | locus YLR085C, strain ARP6, stronger effect = lower value 0.853 | locus YML094W, strain GIM5, stronger effect = lower value 0.96 | locus YMR219W, strain ESC1, stronger effect = lower value 0.964 | [10] 0.978 | locus YNL153C, strain GIM3, stronger effect = lower value 0.982 | locus YNL298W, strain CLA4 (second series), stronger effect = lower value 1 | [11] 0.994 | locus YNR030W, strain Alg12, stronger effect = lower value 0.888 | locus YOL006C, strain TOP1, stronger effect = lower value 0.852 | [12] 0.906 | locus YPR135W, strain CTF4, stronger effect = lower value 0.892
active: [14] 0.906 | [8] 0.665 | [9] 0.764 | [13] 0.833

O=C(O)c1cc(=O)c2ccccc2o1
inactive: locus YAL021C, strain ccr4, stronger effect = lower value 1.01 | locus YAL026C, strain drs2, stronger effect = lower value 0.984 | locus YAL030W, strain snc1, stronger effect = lower value 0.971 | locus YBL061C, strain skt5, stronger effect = lower value 0.974 | locus YBR009C, strain hhf1, stronger effect = lower value 0.989 | locus YBR023C, strain chs3, stronger effect = lower value 0.982 | locus YBR171W, strain sec66, stronger effect = lower value 0.965 | locus YBR231C, strain swc5, stronger effect = lower value 0.982 | locus YBR279W, strain paf1, stronger effect = lower value 0.981 | locus YCL011C, strain gbp2, stronger effect = lower value 0.988 | locus YCL016C, strain dcc1, stronger effect = lower value 0.995 | [14] 0.979 | locus YCL069W, strain vba3, stronger effect = lower value 0.99 | locus YCR088W, strain abp1, stronger effect = lower value 0.973 | locus YDL005C, strain med2, stronger effect = lower value 0.967 | locus YDL040C, strain nat1, stronger effect = lower value 0.98 | locus YDR001C, strain nth1, stronger effect = lower value 0.972 | locus YDR069C, strain doa4, stronger effect = lower value 0.966 | locus YDR137W, strain rgp1, stronger effect = lower value 0.971 | locus YDR159W, strain sac3, stronger effect = lower value 1 | locus YDR195W, strain ref2 0.916 | locus YDR297W, strain sur2, stronger effect = lower value 0.983 | locus YDR334W, strain swr1, stronger effect = lower value 0.976 | locus YDR335W, strain msn5, stronger effect = lower value 0.986 | locus YDR392W, strain spt3, stronger effect = lower value 1.02 | locus YEL003W, strain gim4, stronger effect = lower value 0.983 | locus YEL037C, strain rad23, stronger effect = lower value 0.973 | locus YEL061C, strain CIN8 (second series), stronger effect = lower value 0.97 | locus YER015W, strain faa2, stronger effect = lower value 0.99 | locus YER016W, strain bim1, stronger effect = lower value 0.984 | locus YER111C, strain swi4, stronger effect = lower value 0.972 | locus YER155C, strain BEM2 (second series), stronger effect = lower value 0.936 | locus YFR010W, strain ubp6, stronger effect = lower value 0.976 | locus YGL167C, strain pmr1, stronger effect = lower value 0.973 | locus YGL173C, strain kem1, stronger effect = lower value 0.975 | locus YGL227W, strain vid30, stronger effect = lower value 0.968 | locus YGL240W, strain doc1, stronger effect = lower value 0.96 | locus YGL253W, strain hxk2, stronger effect = lower value 0.992 | locus YHR013C, strain ard1, stronger effect = lower value 0.978 | locus YHR027C, strain rpn1, stronger effect = lower value 0.977 | [5] 1.03 | locus YHR079C, strain IRE1, stronger effect = lower value 1.02 | locus YHR142W, strain chs7, stronger effect = lower value 0.983 | locus YJL092W, strain hpr5, stronger effect = lower value 0.98 | locus YJL095W, strain BCK1 (second series), stronger effect = lower value 0.97 | [6] 1.03 | locus YJL115W, strain asf1, stronger effect = lower value 0.979 | locus YJL129C, strain trk1, stronger effect = lower value 0.95 | locus YJL154C, strain vps35, stronger effect = lower value 0.952 | locus YJL164C, strain tpk1, stronger effect = lower value 0.98 | locus YJL166W, strain qcr8, stronger effect = lower value 0.97 | locus YJR066W, strain TOR1, stronger effect = lower value 0.956 | locus YKL160W, strain elf1, stronger effect = lower value 0.987 | locus YKR026C, strain gcn3, stronger effect = lower value 0.971 | locus YKR091W, strain srl3, stronger effect = lower value 0.972 | locus YLL001W, strain dnm1, stronger effect = lower value 0.957 | locus YLL026W, stronger effect = lower value 0.969 | locus YLL041C, strain sdh2, stronger effect = lower value 0.972 | locus YLR027C, strain aat2, stronger effect = lower value 0.979 | locus YLR113W, strain HOG1, stronger effect = lower value 1.05 | locus YLR221C, strain rsa3, stronger effect = lower value 1 | locus YLR258W, strain gsy2, stronger effect = lower value 0.985 | locus YLR262C, strain YPT6 (second series), stronger effect = lower value 0.986 | locus YLR320W, strain mms22, stronger effect = lower value 0.991 | locus YLR342W, strain FKS1, stronger effect = lower value 0.983 | locus YLR357W, strain rsc2, stronger effect = lower value 0.975 | locus YLR370C, strain arc18, stronger effect = lower value 0.974 | locus YLR384C, strain iki3, stronger effect = lower value 0.976 | locus YML120C, strain ndi1, stronger effect = lower value 0.958 | locus YMR058W, strain fet3, stronger effect = lower value 0.984 | locus YMR125W, strain sto1, stronger effect = lower value 0.95 | locus YMR129W, stronger effect = lower value 0.981 | locus YMR205C, strain PFK2, stronger effect = lower value 0.969 | locus YMR231W, strain pep5, stronger effect = lower value 0.949 | locus YNL071W, strain lat1, stronger effect = lower value 0.988 | locus YNL183C, strain NPR1, stronger effect = lower value 0.949 | locus YNL209W, strain ssb2, stronger effect = lower value 1.03 | locus YNL248C, strain rpa49, stronger effect = lower value 0.968 | locus YNL322C, strain KRE1 (second series), stronger effect = lower value 0.953 | locus YNR049C, strain mso1, stronger effect = lower value 0.982 | locus YOR001W, strain rrp6, stronger effect = lower value 0.983 | locus YOR070C, strain gyp1, stronger effect = lower value 0.985 | locus YOR080W, strain dia2, stronger effect = lower value 0.971 | locus YOR083W, strain WHI5, stronger effect = lower value 0.982 | locus YOR106W, strain vam3, stronger effect = lower value 0.972 | locus YOR231W, strain MKK1, stronger effect = lower value 1.07 | locus YOR265W, strain rbl2, stronger effect = lower value 0.976 | locus YOR270C, strain vph1, stronger effect = lower value 0.962 | locus YOR290C, strain snf2, stronger effect = lower value 1 | locus YPL051W, strain arl3, stronger effect = lower value 0.983 | locus YPL078C, strain atp4, stronger effect = lower value 0.975 | locus YPL106C, strain sse1, stronger effect = lower value 0.988 | locus YPL240C, strain hsp82, stronger effect = lower value 0.994 | locus YPL256C, strain CLN2, stronger effect = lower value 1.03
